High-throughput results deposited in PubChem BioAssay by National Center for Advancing Translational Sciences (NCATS).
Luc counter: counter-screen: inhibitors of Kinase-Glo firefly luciferase; Q27757; Kinase-Glo luciferase, ATP luminescence, 8 min; Potency, µM (titrated, usually from 38.3 µM), for inactives: at the highest dose activity change, negative = inhibition, actives largely listed as inhibitors; hit rate 0.28% among 200,000; further: on the % scale 0 is the no-effect control and ±100 the full control effect; nearly all actives have a fitted effect of over 60% in size
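Luminescence was the read-out, taken after 8-minute incubation at ambient temperature. Luciferase turned over luciferin with 10 uM ATP in imidazole pH 7.2 buffer containing KCl, MgCl2, Tween 20 and BSA.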
Rab9 prom act: activators of Rab9 promoter; Huh7 Rab9 promoter-luciferase reporter, luminescence, 24 h; Potency, µM (top dose mostly 9.22 µM), without a hit: at the highest dose activation, negative = inhibition, hits mostly activators; hit rate 2.8% among 320,000; further: % of control where 0% means no effect; nearly all actives have a fitted effect of over 60% in size
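Steps: seed 1500 Huh7 Rab9-luc cells per well, rest 2 h at 37 °C; add compound in DMSO; incubate 24 h; add luciferase reagent, 10 min ambient; read luminescence.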
ELG1 genotox: induces genotoxicity in HEK293T cells with luciferase-tagged ELG1 | HEK293T ELG1-luciferase reporter, luminescence, 16 h | Potency, µM (series often up to 46 µM), for the others: at the top dose activity change, positive = activation, usual class: activators | hit rate 1.3% among 330,000 | AID 504466; further: % of control where 0% means no effect; nearly all actives have a fitted effect of over 60% in size
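ELG1-luciferase HEK293T cells, 2,000/well; compound pinned in; 16 hr, 37 °C, 5% CO2; ONE-Glo, 30 min RT; luminescence on CCD imager.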
SMN2 splice enh: increases expression of the SMN2 splice variant; Potency, µM (series often up to 46.1 µM), for inactives: at the top dose activity change, positive = activation, hits mostly activators; hit rate 2.8% among 210,000; HEK293 SMN2-luciferase splicing reporter, luminescence, 30-36 h; AID 1458; further: % of control where 0% means no effect; nearly all actives have a fitted effect of over 55% in size
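HEK293 cells carry an SMN2 […]–luciferase reporter in which exon 7 inclusion puts luciferase in frame. Cells were plated 10-12 h before compound addition, then incubated 30-36 h at 37C. ONE-Glo luminescence was read; sodium butyrate at 4.5 mM final served as control.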
FLuc counter: counter-screen for miR-21 project: firefly luciferase inhibitors or activators | AID 588342 | Potency, µM (titrated, usually from 57.5 µM), for inactives: at the top dose activity change, negative = inhibition, most hits filed as inhibitors | purified FLuc, Km substrates, luminescence inhibition | hit rate 6.9% among 360,000 | P08659;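 further: plate controls were vehicle for no effect and reference inhibitor for full effect; nearly all actives have a fitted effect of over 55% in size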
Target sequence (P08659 whole entry, looked up): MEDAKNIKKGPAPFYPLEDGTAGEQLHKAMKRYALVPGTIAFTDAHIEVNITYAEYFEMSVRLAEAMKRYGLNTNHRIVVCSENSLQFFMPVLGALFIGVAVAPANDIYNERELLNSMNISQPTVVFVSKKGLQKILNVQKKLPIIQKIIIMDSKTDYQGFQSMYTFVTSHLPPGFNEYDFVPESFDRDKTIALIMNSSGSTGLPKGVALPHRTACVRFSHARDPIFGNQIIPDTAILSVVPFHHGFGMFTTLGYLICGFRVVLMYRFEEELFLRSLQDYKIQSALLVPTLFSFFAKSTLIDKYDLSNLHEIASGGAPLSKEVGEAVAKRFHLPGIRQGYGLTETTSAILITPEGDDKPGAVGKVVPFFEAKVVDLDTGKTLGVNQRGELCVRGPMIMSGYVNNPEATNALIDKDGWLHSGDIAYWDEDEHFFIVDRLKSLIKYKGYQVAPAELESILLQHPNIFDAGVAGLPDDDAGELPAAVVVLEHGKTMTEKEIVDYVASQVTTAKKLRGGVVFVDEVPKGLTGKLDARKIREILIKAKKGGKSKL
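Purified P. pyralis luciferase, 10 nM final, with Km-level 10 uM D-luciferin and 10 uM ATP in 50 mM Tris acetate pH 7.5, 10 mM Mg acetate, 0.01% Tween-20, 0.05% BSA; 6-point qHTS titration about 60 µM downward; luminescence read.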
NPC1 promoter act: activates the NPC1 promoter; Potency, µM (highest dose often 9.22 µM), inactives show at the top dose activation, hits mostly activators; Huh7 NPC1 promoter luciferase reporter, 24 h; hit rate 2.4% among 320,000; further: % of control where 0% means no effect; nearly all actives have a fitted effect of over 60% in size
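Huh7 cells stably carrying NPC1 promoter–luciferase, plated in Opti-MEM with 10% FBS for 2 h, were exposed to compound in DMSO for 24 h at 37 °C; luciferase reagent was added for 10 min and luminescence read.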
The depositor's hits bear a star; ? = inconclusive; · = no result given; [ ] = dose if it differs, or a comment. An excerpt weighted towards active compounds, which were near 7.5% of everything screened. The call rests on the fitted dose curve; in most records, active means well fitted curve in the direction sought with a large enough effect; inconclusive means small, poorly fitted or top-dose-only effect, or another doubt; inactive means no such curve, though single readings can be large; an effect the other way counts as inactive or inconclusive. Potency means the concentration at half of the fitted maximal effect.

SMILES	Luc counter	Rab9 prom act	ELG1 genotox	SMN2 splice enh	FLuc counter	NPC1 promoter act
CCCCC(=O)NC1(C(F)(F)F)C(=O)Nc2c1c(=O)[nH]c(=O)n2-c1ccc(C)c(C)c1 (stereo unspecified)	·	·	·	5%	1%	·
O=C(Nc1ccc(OC(F)(F)F)cc1)Nc1cccnc1	·	?	6%	·	7.6µM*	?
Cc1ccc(/C(N)=N/OC(=O)CCc2ccccc2)cc1	·	9%	?	·	15µM*	21%
CC(=O)Nc1nonc1NC(=O)c1ccc(F)cc1	-3%	22%	2%	18%	-1%	0%
Cc1ccc(/C=N/NC(=O)c2ccoc2C)s1	?	3.2µM*	?	10µM*	15µM*	?
CC(C)CNC(=O)COC(=O)c1c2c(nc3ccccc13)/C(=C/c1cccs1)CC2	·	-7%	-11%	·	5.4µM*	-29%
N#C/C(=C\c1cccc(O)c1)C(=O)Nc1ccc2c(c1)OCCO2	·	7%	16%	·	0.48µM*	1%
CSc1nn(CC(=O)Nc2ccc(C)cc2C)c(N)c1S(=O)(=O)c1ccc(Cl)cc1	·	·	·	-2%	-1%	·
COc1ccccc1C(=O)NC(=O)COC(=O)c1cnc(C)cn1	·	3%	-6%	·	-1%	-4%
Cc1cccc(C(=O)Oc2ccc(/C=N/NC(=O)c3cc(O)cc(O)c3)cc2)c1	·	4%	7%	·	?	-1%
CCc1nc(-c2cc3ccc(C)cc3[nH]c2=O)no1	-4%	?	?	?	15µM*	25%
Cc1cc(=O)oc2cc(OCC(=O)N3CCN(C(=O)C4COc5ccccc5O4)CC3)c(Cl)cc12 (stereo unspecified)	·	-3%	-5%	·	-2%	-2%
Cn1ncc(Cl)c1C(=O)NC(=S)Nc1sc2c(c1C#N)CCCCC2	0%	5%	1%	-17%	12µM*	19%
Cc1cc(C(=O)COC(=O)c2ccc(O)cc2O)c(C)n1-c1ccccc1	·	?	?	·	2.1µM*	?
O=C(c1ccc(F)cc1F)N1CCCN(c2nc(-c3ccccc3)ns2)CC1	·	0%	-4%	·	3%	0%
COc1ccc(/C=C2\CC/C(=C\c3ccc(OC)cc3OC)C2=O)c(OC)c1	12%	21%	?	-27%	?	14%
O=C(O)/C=C\C(=O)Nc1ccccc1C#Cc1ccc(Br)cc1	2%	16%	13%	-5%	27µM*	-1%
CO[Si](CCCNCCC[Si](OC)(OC)OC)(OC)OC	·	·	·	-4%	·	·
c1csc(-c2nc3ccccc3[nH]2)c1	-15%	?	15%	13µM*	30µM*	?
Cc1ccccc1CNC(=O)CCC(=O)N1CC2CCCN2c2ccccc21 (stereo unspecified)	·	·	·	·	-8%	·
Cc1ccc(NCc2ccc(C)s2)cc1	·	18%	13%	·	21µM*	18%
c1ccc(-c2ccc(-c3nc(-c4cccnc4)no3)cc2)cc1	-10%	?	2.3µM*	13µM*	1.3µM*	1.3µM*
Cc1ccc2oc(-c3cccc(NC(=O)Cc4ccc(Cl)cc4)c3)nc2c1	·	·	·	-5%	1%	·
COc1ccc(-c2ccc(SCC(=O)N3CCOCC3)nn2)cc1OC	-9%	4%	?	-22%	15µM*	22%
COc1ccc(-c2csc(NC(=O)C3CC(=O)N(c4ccc5c(c4)OCCO5)C3)n2)cc1 (stereo unspecified)	·	-2%	-4%	·	-14%	-4%
SMILES	Luc counter	Rab9 prom act	ELG1 genotox	SMN2 splice enh	FLuc counter	NPC1 promoter act
CCCOc1ccc(C(=O)Nc2cccnc2)cc1	·	?	10µM*	·	11µM*	2.8µM*
COc1ccc(Nc2nc(-c3ccccc3)nc3ccccc23)c(OC)c1	1%	-5%	-6%	-12%	-19%	-12%
Cc1ccccc1OCc1nnc(SCc2cc(=O)c3cc(F)ccc3[nH]2)n1C	·	·	·	·	5%	·
N#C/C(=C\c1ccc(F)cc1)C(=O)Nc1ccccn1	·	0%	1%	·	12µM*	-1%
COc1cccc(COc2cc3ccccc3nc2C)c1	-3%	-28%	0%	-14%	19µM*	-10%
O=C(NC(Cc1ccccc1)C(=O)O)/C(=C/c1ccc(Cl)cc1)NC(=O)c1ccco1 (stereo unspecified)	·	3%	-5%	·	6%	3%
CCOC(=O)c1ccccc1NC(=O)c1sc2nc3n(c(=O)c2c1C)CCCC3	·	·	·	·	5%	·
CCOc1ccc(CC(=O)Nc2cccc(-c3nc4cccnc4s3)c2C)cc1	·	·	·	·	1%	·
COc1ccc(OCc2cc(-c3ccc(Cl)cc3)no2)cc1	-2%	-5%	3%	1%	-14%	-1%
COc1ccc(OC)c(NC(=O)Nc2cc(NC(=O)Nc3cc(OC)ccc3OC)c(C)nc2C)c1	0%	-3%	?	14µM*	6%	-5%
O=c1oc2ccccc2c(O)c1C=Nc1cccnc1	-7%	-12%	-8%	-2%	9.5µM*	-7%
COc1ccccc1NC(=O)c1cc2cc(Br)ccc2cc1O	·	-5%	-10%	·	17µM*	1%
Cc1ccc(C(=O)Nc2nnc(C)s2)cc1	-6%	3.2µM*	-2%	14µM*	12µM*	3.5µM*
COc1ccc(C(=O)NNC(=O)COC(=O)c2sccc2C)cc1	·	1%	-3%	·	·	-2%
O=C(CSCc1ccccc1)Nc1ccc(F)c(F)c1	-1%	?	?	?	17µM*	24%
C=CCNc1ncnc2c1[nH]c1ccc(C)cc12	-2%	2.5µM*	9.2µM*	2.8µM*	4.3µM*	?
O=C(Nc1nnc(-c2ccccc2Cl)s1)c1ccccc1F	·	4µM*	?	·	-13%	3.2µM*
CCOC(=O)N1CCc2c(sc3c2c(=O)n(-c2ccc(F)cc2)c(=O)n3CC(=O)c2ccccc2)C1	·	·	·	-4%	-1%	·
Cc1cc(C)cc(NC(=O)CSc2nnc(CNC(=O)c3ccco3)n2C)c1	·	-3%	0%	·	1%	-3%
COCCCNC(=S)N/N=C/c1ccccc1O	·	?	2%	·	12µM*	?
O=C(Cc1ccccc1)Nc1ccc2[nH]ncc2c1	·	1%	-5%	·	-18%	9%
O=c1c(N2CCc3ccccc3C2)csc2ccc(Br)cc12	·	·	·	·	9.5µM*	·
COC(=O)c1ccc(NC(=O)CC2C(=O)N(c3cccc(OC)c3)C(=O)N2Cc2ccco2)cc1 (stereo unspecified)	·	·	·	·	-13%	·
